Data as given in PMC11995724, “Antibiotic target discovery by integrated phenotypic and activity-based profiling of electrophilic fragments” (Cell chemical biology, 2025).
In all, about 3,200 compounds went through this assay and about 75 (2%) showed an effect of 50% or more. Many of the other results were omitted from the sample, so strong results are more common in it than they were.

Each molecule was assayed on T1, S. aureus MSSA476. Conditions: relative growth, OD600, TSB; 25 µM; inhibitor.
T1 construct: MSSA476
Design: species or system S. aureus MSSA476 (TSB) or V. cholerae SAD30 (LB); 384-well bacterial growth screen at 25 uM, OD600 relative to DMSO control

Structure (SMILES) | % of control remaining [%]
C=CC(=O)N1CCC(C(=O)Nc2cccc(NC(=O)C(C)C)c2)CC1 [3-F05, N-[3-(2-methylpropanamido)phenyl]-1-(prop-2-enoyl)piperidine-4-carboxamide] | 95.0805
CC(=O)c1cccc(S(=O)(=O)N2CCN(C(=O)CCl)CC2)c1 [4-F05, 1-[4-(3-acetylbenzenesulfonyl)piperazin-1-yl]-2-chloroethan-1-one] | 105.574
CC(=O)NCc1ccc(C2CCCN2C(=O)CCl)o1 (centres unmarked) [5-P13, N-({5-[1-(2-chloroacetyl)pyrrolidin-2-yl]furan-2-yl}methyl)acetamide] | 100.182
N#CC(C(=O)CCl)=C1NC(C23CC4CC(CC(C4)C2)C3)=CS1 [10-F14, 2-[4-(adamantan-1-yl)-2,3-dihydro-1,3-thiazol-2-ylidene]-4-chloro-3-oxobutanenitrile] | 42.1875
Cc1nn(-c2ccccc2)c(Cl)c1C=C(C#N)C(=O)NC(C)C [9-J17, 3-(5-chloro-3-methyl-1-phenyl-1H-pyrazol-4-yl)-2-cyano-N-(propan-2-yl)prop-2-enamide] | 77.9026
COc1ccc(-n2c(C)cc(C(=O)CCl)c2C)cc1 [10-I12, 2-chloro-1-[1-(4-methoxyphenyl)-2,5-dimethyl-1H-pyrrol-3-yl]ethan-1-one] | 127.813
CCn1ccc(CN(C)C(=O)CCl)n1 [5-K06, 2-chloro-N-[(1-ethyl-1H-pyrazol-3-yl)methyl]-N-methylacetamide] | 77.5956
O=C(Nc1nccs1)N1CCSSCC1 [10-O22, N-(1,3-thiazol-2-yl)-1,2,5-dithiazepane-5-carboxamide] | 109.063
Cc1cc(C(=O)CCl)c(C)n1-c1ccc(C(C)(C)C)cc1 [10-N20, 1-[1-(4-tert-butylphenyl)-2,5-dimethyl-1H-pyrrol-3-yl]-2-chloroethan-1-one] | 101.875
O=C1C=CC(=O)N1c1cc(C(F)(F)F)ccc1Cl [10-G09, 1-[2-chloro-5-(trifluoromethyl)phenyl]-2,5-dihydro-1H-pyrrole-2,5-dione] | 133.75
CC(c1ccc(C(F)(F)F)c(Cl)c1)N(C)C(=O)CCl (centres unmarked) [7-F14, 2-chloro-N-{1-[3-chloro-4-(trifluoromethyl)phenyl]ethyl}-N-methylacetamide] | 6.593
Cc1cc(NC(=O)CCl)c([N+](=O)[O-])cc1C [4-F21, 2-chloro-N-(4,5-dimethyl-2-nitrophenyl)acetamide] | 87.2797
CSc1ccc(C=C(C#N)C(=O)Nc2cccc(Cl)c2C)cc1 [8-N11, N-(3-chloro-2-methylphenyl)-2-cyano-3-[4-(methylsulfanyl)phenyl]prop-2-enamide] | 130.788
CC(O)=C(C#N)C(=O)Nc1ccc(C(F)(F)F)cc1 [9-A05, 2-cyano-3-hydroxy-N-[4-(trifluoromethyl)phenyl]but-2-enamide] | 71.6105
CCOc1ccc(C(=O)C(C)Cl)cc1 (stereo not drawn) [10-G06, 2-chloro-1-(4-ethoxyphenyl)propan-1-one] | 80.3125
NC(=O)c1ccc(NC(=O)CCl)cc1 [4-P04, 4-(2-chloroacetamido)benzamide] | 95.2835
Cn1c(=O)oc2cc(C(=O)CCl)ccc21 [10-F07, 6-(2-chloroacetyl)-3-methyl-2,3-dihydro-1,3-benzoxazol-2-one] | 93.125
C=CC(=O)NC(Cn1cncn1)c1ccccc1 (centres unmarked) [3-F17, N-[1-phenyl-2-(1H-1,2,4-triazol-1-yl)ethyl]prop-2-enamide] | 118.415
O=CN1CCc2cc(C(=O)CCl)ccc21 [10-K20, 5-(2-chloroacetyl)-2,3-dihydro-1H-indole-1-carbaldehyde] | 102.813
N#Cc1ccc(N2C(=O)C=CC2=O)cc1 [10-B09, 4-(2,5-dioxo-2,5-dihydro-1H-pyrrol-1-yl)benzonitrile] | 133.438
C=CC(=O)NCC1(S(=O)(=O)CC)CC1 [3-O13, N-{[1-(ethanesulfonyl)cyclopropyl]methyl}prop-2-enamide] | 91.2495

Structure (SMILES) | % of control remaining [%]
CC(C)CNC(=O)c1ccccc1NC(=O)CCl [4-E04, 2-(2-chloroacetamido)-N-(2-methylpropyl)benzamide] | 88.4231
O=C(CCl)NSc1ccc([N+](=O)[O-])cc1 [4-P13, 2-chloro-N-[(4-nitrophenyl)sulfanyl]acetamide] | 1.906
CCc1nsc(N2CCN(C(=O)C(C#N)=Cc3ccco3)CC2)n1 [9-K05, 2-[4-(3-ethyl-1,2,4-thiadiazol-5-yl)piperazine-1-carbonyl]-3-(furan-2-yl)prop-2-enenitrile] | 96.779
CS(=O)(=O)N1CCc2cc(C(=O)CCl)ccc21 [10-B19, 2-chloro-1-(1-methanesulfonyl-2,3-dihydro-1H-indol-5-yl)ethan-1-one] | 0.3125
O=C1C=CC(=O)N1CCc1ccccc1F [10-G03, 1-[2-(2-fluorophenyl)ethyl]-2,5-dihydro-1H-pyrrole-2,5-dione] | 4.375
N#CC(=Cc1cccs1)C(=O)Nc1ccc(C(=O)O)cc1 [8-A04, 4-[2-cyano-3-(thiophen-2-yl)prop-2-enamido]benzoic acid] | 109.212
Cc1c(C#N)c(NC(=O)CCl)n(Cc2cccs2)c1C [4-C04, 2-chloro-N-{3-cyano-4,5-dimethyl-1-[(thiophen-2-yl)methyl]-1H-pyrrol-2-yl}acetamide] | 108.623
O=C(CCl)NC(Cc1cccc(O)c1)c1ccccc1 (centres unmarked) [7-N20, 2-chloro-N-[2-(3-hydroxyphenyl)-1-phenylethyl]acetamide] | 100.157
O=C(CCl)NCC(=O)Nc1nccs1 [5-G22, 2-chloro-N-{[(1,3-thiazol-2-yl)carbamoyl]methyl}acetamide] | 86.3388
O=C1CCCc2cc(C(=O)CCl)ccc2N1 [10-M20, 7-(2-chloroacetyl)-2,3,4,5-tetrahydro-1H-1-benzazepin-2-one] | 137.5
CC(C)C(=O)Nc1ccc(C(=O)C(C)Cl)cc1 (centres unmarked) [10-E08, N-[4-(2-chloropropanoyl)phenyl]-2-methylpropanamide] | 106.875
COc1ccccc1NC(=O)C(C#N)=Cc1ccc(C)s1 [8-B15, 2-cyano-N-(2-methoxyphenyl)-3-(5-methylthiophen-2-yl)prop-2-enamide] | 118.838
COc1cc(NC(=O)C(C)Cl)cc(OC)c1 (centres unmarked) [4-I04, 2-chloro-N-(3,5-dimethoxyphenyl)propanamide] | 105.574
CC(Cl)C(=O)N1CCN(C(C)c2cccc(C#N)c2)CC1 (centres unmarked) [7-P22, 3-{1-[4-(2-chloropropanoyl)piperazin-1-yl]ethyl}benzonitrile] | 115.542
Cc1ccc(C=C(C#N)C(=O)Nc2nccs2)s1 [8-P13, 2-cyano-3-(5-methylthiophen-2-yl)-N-(1,3-thiazol-2-yl)prop-2-enamide] | 93.61
N#CC(=Cc1ccc(C(F)(F)F)cc1)C(=O)Nc1ccccc1 [9-I04, 2-cyano-N-phenyl-3-[4-(trifluoromethyl)phenyl]prop-2-enamide] | 99.7753
O=C(CCl)NCCS(=O)(=O)N1CCc2ccccc21 [6-H04, 2-chloro-N-[2-(2,3-dihydro-1H-indole-1-sulfonyl)ethyl]acetamide] | 86.0488
CC(=O)NCCc1ccc(C(=O)CCl)s1 [10-P03, N-{2-[5-(2-chloroacetyl)thiophen-2-yl]ethyl}acetamide] | 143.125
C=CC(=O)NCc1cc(Cl)cc(S(C)(=O)=O)c1 [3-N15, N-[(3-chloro-5-methanesulfonylphenyl)methyl]prop-2-enamide] | 97.5185
N#CC(=Cc1cc(F)ccc1F)C(=O)NC1CCCCC1 [8-G08, 2-cyano-N-cyclohexyl-3-(2,5-difluorophenyl)prop-2-enamide] | 64.3983
O=C(CCl)NC(=O)c1ccc(OC(F)F)cc1 [5-J22, N-(2-chloroacetyl)-4-(difluoromethoxy)benzamide] | 106.011

Structure (SMILES) | % of control remaining [%]
CC(Cl)C(=O)N1CCCN(C(=O)c2cc(Cl)cn2C)CC1 (centres unmarked) [7-N07, 2-chloro-1-[4-(4-chloro-1-methyl-1H-pyrrole-2-carbonyl)-1,4-diazepan-1-yl]propan-1-one] | 91.6797
O=C(CCl)Cc1cc(Cl)cc(Cl)c1 [10-I15, 1-chloro-3-(3,5-dichlorophenyl)propan-2-one] | 23.125
CC(C)N(c1ccccc1)c1ccc(NC(=O)CCl)cc1 [6-I17, 2-chloro-N-{4-[phenyl(propan-2-yl)amino]phenyl}acetamide] | 116.78
C=CC(=O)N1CCC(Cn2nc(C)cc2C)CC1 [2-C17, 1-{4-[(3,5-dimethyl-1H-pyrazol-1-yl)methyl]piperidin-1-yl}prop-2-en-1-one] | 100.957
O=C(CCl)c1ccc2c(c1)-c1ccccc1C2 [10-H17, 2-chloro-1-(9H-fluoren-3-yl)ethan-1-one] | 1.875
O=C(O)c1csc(C(=O)CCl)c1 [10-E22, 5-(2-chloroacetyl)thiophene-3-carboxylic acid] | 88.4375
O=C1C=CC(=O)N1CCc1ccc(F)cc1 [10-C21, 1-[2-(4-fluorophenyl)ethyl]-2,5-dihydro-1H-pyrrole-2,5-dione] | 70.9375
O=C1C=CC(=O)N1c1ccc(Oc2ccccc2)cc1 [10-F17, 1-(4-phenoxyphenyl)-2,5-dihydro-1H-pyrrole-2,5-dione] | 36.875
Cc1cc(C(=O)CCl)c(F)cc1F [10-O03, 2-chloro-1-(2,4-difluoro-5-methylphenyl)ethan-1-one] | 143.438
N#CC(=Cc1cnc2ccc(C#N)cn12)C(=O)Nc1ccc(F)cc1 [9-E20, 2-cyano-3-{6-cyanoimidazo[1,2-a]pyridin-3-yl}-N-(4-fluorophenyl)prop-2-enamide] | 103.67
CC(Cl)C(=O)N(Cc1nnc(-c2ccccc2Cl)o1)C1CC1 (centres unmarked) [5-B17, 2-chloro-N-{[5-(2-chlorophenyl)-1,3,4-oxadiazol-2-yl]methyl}-N-cyclopropylpropanamide] | 92.5319
CS(=O)(=O)Nc1ccc(C(=O)CCl)cc1 [10-D19, N-[4-(2-chloroacetyl)phenyl]methanesulfonamide] | 28.125
Cc1ccc(C)c(NC(=O)C(C#N)=Cc2ccc3c(c2)OCCO3)c1 [8-L11, 2-cyano-3-(2,3-dihydro-1,4-benzodioxin-6-yl)-N-(2,5-dimethylphenyl)prop-2-enamide] | 108.216
CC(NC(=O)CCl)C(=O)Nc1ccc(Cl)cc1 (centres unmarked) [5-G11, 2-(2-chloroacetamido)-N-(4-chlorophenyl)propanamide] | 83.4244
CCOC(=O)c1[nH]c(C)c(C(=O)CCl)c1C [10-A10, ethyl 4-(2-chloroacetyl)-3,5-dimethyl-1H-pyrrole-2-carboxylate] | 136.563
Cc1ccc(C=C(C#N)C(=O)Nc2ccccc2Cl)s1 [9-C22, N-(2-chlorophenyl)-2-cyano-3-(5-methylthiophen-2-yl)prop-2-enamide] | 83.2959
C=CC(=O)N1CCOCC2(COCCN2C)C1 (centres unmarked) [3-J14, 1-{1-methyl-4,8-dioxa-1,11-diazaspiro[5.6]dodecan-11-yl}prop-2-en-1-one] | 109.012
C=CC(=O)Nc1cc(NC(=O)C2(OC)CCOC2)ccc1F (centres unmarked) [3-D05, N-[4-fluoro-3-(prop-2-enamido)phenyl]-3-methoxyoxolane-3-carboxamide] | 96.8219
CSc1ccc(C(=O)CCl)cc1 [10-E07, 2-chloro-1-[4-(methylsulfanyl)phenyl]ethan-1-one] | 2.1875
CCNC(=O)C(C#N)=Cc1ccc(OC(F)F)cc1 [8-E05, 2-cyano-3-[4-(difluoromethoxy)phenyl]-N-ethylprop-2-enamide] | 113.527
